# Laboratory results reported in PubChem BioAssay AID1900 (Broad Institute, 2009).
# The whole screen tested about 3,200 compounds, of which about 2,900 (91%) were called active.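 Rule for the calls: active = fitted half-maximal effect concentration at most a set number of log units above the top dose; inactive = fitted half-maximal concentration further above the top dose.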 So high a share suggests a set chosen from earlier hits. The list shows a part of the results. Potency and affinity values are given separately.
# Assay: growth inhibition of control SK(-) GAS strain, dose response, counter-screen for streptokinase expression inhibitor project, luminescence, kanamycin, BacTiterGlo, confirmation (AID 1900)
# Conditions: SK(-)GAS Streptococcus pyogenes + kanamycin, BacTiterGlo viability, 6 h; at 15 µM (top of the series)
row,SMILES,"activity change, negative = inhibition"
1,FC(F)Oc1ccccc1C1CC(c2ccc(Br)s2)Nc2ncnn21 (configuration not stated),-52.4% (active)
2,COc1ccccc1N=c1oc2cc(O)ccc2cc1C(N)=O,-48.9% (active)
3,N#C/C(=C\c1ccc(/C=C(/C#N)c2nn(CCO)c(N)c2C#N)cc1)c1nn(CCO)c(N)c1C#N,-56% (active)
4,COc1cccc2sc(Nc3nnc(-c4ccccc4Cl)o3)nc12,-41.8% (active)
5,O=C(Nc1cccc(-c2nc3ccccc3[nH]2)c1)c1ccc(C(=O)Nc2cccc(-c3nc4ccccc4[nH]3)c2)cc1,-32.9% (active)
6,O=C(Nc1ccccc1Sc1ccccc1)c1ccccc1F,-63% (active)
7,CC(C)(C)c1csc(NNC(=O)c2ccc(Br)cc2)n1,-78.7% (active)
